# Test results from PMC7862700, “An all-to-all approach to the identification of sequence-specific readers for epigenetic DNA modifications on cytosine”.
# Legend:
# Experiment in all cases: DAPPL (digital affinity profiling via proximity ligation, sequencing); 10 mM Tris-HCl pH 7.5, 50 mM NaCl, 1 mM DTT, 4% glycerol, room temperature, 30 min; GST-TFs on glutathione beads, 16-mer random dsDNA library, 0.1% formaldehyde crosslink after washing; high values mean tight binding
# [1] = biological target: T1, FEV (Homo sapiens, UniProt Q99581 1-238); settings: protein: recombinant; tags: N-terminal GST; dsDNA, one strand shown
# T1 sequence: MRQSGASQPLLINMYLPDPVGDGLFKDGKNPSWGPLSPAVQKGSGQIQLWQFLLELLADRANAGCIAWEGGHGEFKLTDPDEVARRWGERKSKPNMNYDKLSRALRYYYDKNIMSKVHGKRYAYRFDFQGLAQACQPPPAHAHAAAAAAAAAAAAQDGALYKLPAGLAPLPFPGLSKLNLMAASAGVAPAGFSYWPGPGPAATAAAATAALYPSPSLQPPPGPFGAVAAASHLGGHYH
# How it was run: (§1)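 In yeast, human transcription factors were expressed with a GST fusion, then pulled down on glutathione beads and given DNA barcodes. Pooled with a tag-only sample, they were exposed to 200 nmole of a 16-mer random double-stranded DNA library (Tris/NaCl/DTT/glycerol buffer, room temperature, 30 min), washed, crosslinked with 0.1% formaldehyde, proximity-ligated using BsaI/T4 ligase for 1 h at 37 °C, PCR-amplified and read on an Illumina NextSeq500. Each hexamer's frequency of reads for a factor, divided by the matching frequency for the tag-only sample, gives the binding signal.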
# [2] = biological target: ETV5 (Homo sapiens, UniProt P41161 1-510); settings: protein: recombinant; tags: N-terminal GST; dsDNA, one strand shown
# How it was run: as §1
# [3] = biological target: HSF1 (Homo sapiens, UniProt Q00613 1-529); settings: protein: recombinant; tags: N-terminal GST; chain copies: 3; dsDNA, one strand shown
# How it was run: as §1
# [4] = biological target: T2, SPIC (Homo sapiens, UniProt Q8N5J4 1-248); settings: protein: recombinant; tags: N-terminal GST; dsDNA, one strand shown
# T2 sequence: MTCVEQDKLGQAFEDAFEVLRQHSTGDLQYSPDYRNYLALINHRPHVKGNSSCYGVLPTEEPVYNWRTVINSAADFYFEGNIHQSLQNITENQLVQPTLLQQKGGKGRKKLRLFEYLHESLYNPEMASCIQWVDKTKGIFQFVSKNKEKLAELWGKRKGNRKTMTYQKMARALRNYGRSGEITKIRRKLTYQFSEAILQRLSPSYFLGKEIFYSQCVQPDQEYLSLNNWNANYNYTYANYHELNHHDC
# How it was run: as §1
# [5] = biological target: ELF4 (Homo sapiens, UniProt Q99607 1-663); settings: protein: recombinant; tags: N-terminal GST; dsDNA, one strand shown
# How it was run: as §1
# [6] = biological target: T3, ELK4 (Homo sapiens, UniProt P28324-2 1-405); settings: protein: recombinant; tags: N-terminal GST; dsDNA, one strand shown
# T3 sequence: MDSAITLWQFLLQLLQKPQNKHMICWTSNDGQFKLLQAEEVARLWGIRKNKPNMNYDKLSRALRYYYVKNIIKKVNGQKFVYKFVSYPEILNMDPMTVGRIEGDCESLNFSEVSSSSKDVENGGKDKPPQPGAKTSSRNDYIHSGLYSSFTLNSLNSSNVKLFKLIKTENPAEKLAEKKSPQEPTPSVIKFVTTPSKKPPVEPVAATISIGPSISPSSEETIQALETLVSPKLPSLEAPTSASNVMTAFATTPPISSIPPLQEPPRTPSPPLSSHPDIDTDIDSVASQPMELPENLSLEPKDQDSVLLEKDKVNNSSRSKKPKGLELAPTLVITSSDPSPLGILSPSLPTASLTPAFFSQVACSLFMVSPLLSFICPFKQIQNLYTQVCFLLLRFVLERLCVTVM
# How it was run: as §1
# [7] = biological target: T4, ETV2 (Homo sapiens, UniProt O00321 1-342); settings: protein: recombinant; tags: N-terminal GST; dsDNA, one strand shown
# T4 sequence: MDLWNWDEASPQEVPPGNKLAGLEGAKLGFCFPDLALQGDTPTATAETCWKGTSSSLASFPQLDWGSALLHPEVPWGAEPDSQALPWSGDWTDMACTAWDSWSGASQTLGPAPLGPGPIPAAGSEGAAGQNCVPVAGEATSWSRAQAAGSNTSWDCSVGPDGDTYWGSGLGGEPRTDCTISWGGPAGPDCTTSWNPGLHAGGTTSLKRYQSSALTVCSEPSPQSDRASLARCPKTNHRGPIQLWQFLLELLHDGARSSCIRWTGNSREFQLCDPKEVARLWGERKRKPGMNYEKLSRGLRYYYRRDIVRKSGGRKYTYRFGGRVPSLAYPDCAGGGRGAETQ
# How it was run: as §1
# [8] = biological target: T5, ELF3 (Homo sapiens, UniProt P78545 1-371); settings: protein: recombinant; tags: N-terminal GST; dsDNA, one strand shown
# T5 sequence: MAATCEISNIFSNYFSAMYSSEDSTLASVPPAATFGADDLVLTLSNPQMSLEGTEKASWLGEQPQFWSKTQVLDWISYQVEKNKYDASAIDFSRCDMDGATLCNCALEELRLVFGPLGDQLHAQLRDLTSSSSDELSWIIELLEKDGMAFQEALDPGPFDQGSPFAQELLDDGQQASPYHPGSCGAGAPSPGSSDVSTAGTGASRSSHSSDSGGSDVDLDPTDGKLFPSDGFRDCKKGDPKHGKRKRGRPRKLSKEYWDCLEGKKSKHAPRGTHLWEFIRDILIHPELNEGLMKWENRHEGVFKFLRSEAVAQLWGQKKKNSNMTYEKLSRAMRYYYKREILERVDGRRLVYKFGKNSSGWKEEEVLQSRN
# How it was run: as §1
# [9] = biological target: ETV1 (Homo sapiens, UniProt P50549 1-477); settings: protein: recombinant; tags: N-terminal GST; dsDNA, one strand shown
# How it was run: as §1
# [10] = biological target: T6, ERF (Homo sapiens, UniProt P50548 1-548); settings: protein: recombinant; tags: N-terminal GST; dsDNA, one strand shown
# T6 sequence: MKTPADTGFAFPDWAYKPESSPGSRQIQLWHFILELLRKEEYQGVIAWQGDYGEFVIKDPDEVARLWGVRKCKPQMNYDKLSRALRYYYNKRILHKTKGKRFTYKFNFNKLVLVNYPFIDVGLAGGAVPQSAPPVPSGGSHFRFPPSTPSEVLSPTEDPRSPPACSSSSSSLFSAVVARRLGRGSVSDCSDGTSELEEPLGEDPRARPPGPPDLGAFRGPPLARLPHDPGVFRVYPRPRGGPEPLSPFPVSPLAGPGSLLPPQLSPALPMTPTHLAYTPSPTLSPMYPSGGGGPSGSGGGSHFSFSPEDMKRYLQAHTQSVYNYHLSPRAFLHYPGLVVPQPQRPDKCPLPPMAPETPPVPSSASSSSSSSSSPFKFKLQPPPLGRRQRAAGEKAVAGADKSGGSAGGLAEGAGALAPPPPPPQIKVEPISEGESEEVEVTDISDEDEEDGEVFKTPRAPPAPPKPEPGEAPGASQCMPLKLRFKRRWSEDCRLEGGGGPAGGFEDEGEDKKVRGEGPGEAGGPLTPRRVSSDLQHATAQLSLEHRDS
# How it was run: as §1
# [11] = biological target: T7, ETV3L (Homo sapiens, UniProt Q6ZN32 1-361); settings: protein: recombinant; tags: N-terminal GST; dsDNA, one strand shown
# T7 sequence: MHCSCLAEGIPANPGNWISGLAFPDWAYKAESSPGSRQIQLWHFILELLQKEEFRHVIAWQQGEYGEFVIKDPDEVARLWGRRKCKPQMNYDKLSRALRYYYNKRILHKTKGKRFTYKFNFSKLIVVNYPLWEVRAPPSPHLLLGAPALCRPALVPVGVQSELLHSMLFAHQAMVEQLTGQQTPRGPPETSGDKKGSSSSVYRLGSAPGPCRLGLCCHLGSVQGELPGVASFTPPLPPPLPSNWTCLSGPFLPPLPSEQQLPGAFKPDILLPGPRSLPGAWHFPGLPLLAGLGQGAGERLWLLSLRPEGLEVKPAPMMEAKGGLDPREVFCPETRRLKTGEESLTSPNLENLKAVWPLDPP
# How it was run: as §1
# [12] = biological target: T8, ETS2 (Homo sapiens, UniProt P15036 1-469); settings: protein: recombinant; tags: N-terminal GST; dsDNA, one strand shown
# T8 sequence: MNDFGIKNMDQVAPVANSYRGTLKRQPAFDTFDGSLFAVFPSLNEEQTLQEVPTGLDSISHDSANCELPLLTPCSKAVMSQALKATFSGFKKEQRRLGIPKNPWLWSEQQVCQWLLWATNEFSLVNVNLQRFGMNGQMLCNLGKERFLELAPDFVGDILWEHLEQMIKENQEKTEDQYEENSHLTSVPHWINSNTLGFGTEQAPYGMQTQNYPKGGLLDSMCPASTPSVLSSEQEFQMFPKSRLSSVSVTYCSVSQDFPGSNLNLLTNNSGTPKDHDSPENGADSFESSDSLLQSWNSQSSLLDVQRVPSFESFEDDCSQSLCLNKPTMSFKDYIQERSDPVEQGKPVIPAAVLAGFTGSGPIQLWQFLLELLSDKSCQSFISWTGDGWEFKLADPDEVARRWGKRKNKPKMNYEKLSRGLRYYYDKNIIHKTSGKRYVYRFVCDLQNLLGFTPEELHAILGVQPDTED
# How it was run: as §1
# [13] = biological target: T9, SPDEF (Homo sapiens, UniProt O95238 1-335); settings: protein: recombinant; tags: N-terminal GST; dsDNA, one strand shown
# T9 sequence: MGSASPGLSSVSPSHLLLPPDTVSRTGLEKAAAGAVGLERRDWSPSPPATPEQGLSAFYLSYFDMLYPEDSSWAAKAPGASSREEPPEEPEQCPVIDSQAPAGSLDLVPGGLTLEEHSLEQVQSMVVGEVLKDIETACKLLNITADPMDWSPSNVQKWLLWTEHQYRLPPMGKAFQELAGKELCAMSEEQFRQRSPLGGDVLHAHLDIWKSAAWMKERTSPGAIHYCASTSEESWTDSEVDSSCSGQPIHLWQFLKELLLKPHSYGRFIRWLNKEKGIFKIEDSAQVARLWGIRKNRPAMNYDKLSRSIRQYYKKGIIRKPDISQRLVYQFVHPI
# How it was run: as §1
# [14] = biological target: T10, ETV7 (Homo sapiens, UniProt Q9Y603 1-341); settings: protein: recombinant; tags: N-terminal GST; dsDNA, one strand shown
# T10 sequence: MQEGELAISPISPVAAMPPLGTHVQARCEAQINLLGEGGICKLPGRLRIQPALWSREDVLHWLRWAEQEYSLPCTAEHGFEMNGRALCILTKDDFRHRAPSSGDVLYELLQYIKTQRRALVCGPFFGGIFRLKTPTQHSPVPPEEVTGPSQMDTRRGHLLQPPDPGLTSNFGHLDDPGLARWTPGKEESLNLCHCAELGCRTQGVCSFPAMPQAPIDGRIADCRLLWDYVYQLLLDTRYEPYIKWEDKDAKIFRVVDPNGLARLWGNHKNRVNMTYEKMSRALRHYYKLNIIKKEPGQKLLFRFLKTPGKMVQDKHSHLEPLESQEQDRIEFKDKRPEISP
# How it was run: as §1
# [15] = biological target: T11, ELF5 (Homo sapiens, UniProt Q9UKW6-2 1-255); settings: protein: recombinant; tags: N-terminal GST; dsDNA, one strand shown
# T11 sequence: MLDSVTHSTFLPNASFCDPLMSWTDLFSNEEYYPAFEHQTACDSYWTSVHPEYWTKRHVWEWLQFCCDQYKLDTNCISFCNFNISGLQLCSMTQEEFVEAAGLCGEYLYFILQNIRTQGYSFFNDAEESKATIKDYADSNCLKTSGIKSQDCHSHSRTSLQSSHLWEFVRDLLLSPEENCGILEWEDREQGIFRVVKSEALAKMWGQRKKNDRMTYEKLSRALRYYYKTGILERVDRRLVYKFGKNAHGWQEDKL
# How it was run: as §1
# [16] = biological target: T12, ETV3 (Homo sapiens, UniProt P41162-2 1-143); settings: protein: recombinant; tags: N-terminal GST; dsDNA, one strand shown
# T12 sequence: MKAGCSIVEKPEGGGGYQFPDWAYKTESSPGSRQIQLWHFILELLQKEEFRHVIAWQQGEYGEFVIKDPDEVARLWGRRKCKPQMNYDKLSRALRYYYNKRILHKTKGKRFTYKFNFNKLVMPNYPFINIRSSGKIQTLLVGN
# How it was run: as §1
# [17] = biological target: ETV6 (Homo sapiens, UniProt P41212 1-452); settings: protein: recombinant; tags: N-terminal GST; dsDNA, one strand shown
# How it was run: as §1
# Sequence of ETV6 (P41212 whole entry): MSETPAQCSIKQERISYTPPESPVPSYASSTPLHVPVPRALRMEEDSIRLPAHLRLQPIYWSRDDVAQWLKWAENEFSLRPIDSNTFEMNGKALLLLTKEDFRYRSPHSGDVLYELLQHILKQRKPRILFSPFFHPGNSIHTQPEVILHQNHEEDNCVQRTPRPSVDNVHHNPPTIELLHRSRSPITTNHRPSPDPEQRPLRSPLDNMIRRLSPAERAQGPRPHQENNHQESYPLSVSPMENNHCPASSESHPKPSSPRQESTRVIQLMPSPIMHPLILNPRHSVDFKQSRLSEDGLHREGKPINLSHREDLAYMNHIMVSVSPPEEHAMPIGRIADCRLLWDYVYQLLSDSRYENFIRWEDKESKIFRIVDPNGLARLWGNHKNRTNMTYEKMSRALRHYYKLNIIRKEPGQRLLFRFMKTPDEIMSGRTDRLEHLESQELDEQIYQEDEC
# Sequence of ETV1 (P50549 whole entry): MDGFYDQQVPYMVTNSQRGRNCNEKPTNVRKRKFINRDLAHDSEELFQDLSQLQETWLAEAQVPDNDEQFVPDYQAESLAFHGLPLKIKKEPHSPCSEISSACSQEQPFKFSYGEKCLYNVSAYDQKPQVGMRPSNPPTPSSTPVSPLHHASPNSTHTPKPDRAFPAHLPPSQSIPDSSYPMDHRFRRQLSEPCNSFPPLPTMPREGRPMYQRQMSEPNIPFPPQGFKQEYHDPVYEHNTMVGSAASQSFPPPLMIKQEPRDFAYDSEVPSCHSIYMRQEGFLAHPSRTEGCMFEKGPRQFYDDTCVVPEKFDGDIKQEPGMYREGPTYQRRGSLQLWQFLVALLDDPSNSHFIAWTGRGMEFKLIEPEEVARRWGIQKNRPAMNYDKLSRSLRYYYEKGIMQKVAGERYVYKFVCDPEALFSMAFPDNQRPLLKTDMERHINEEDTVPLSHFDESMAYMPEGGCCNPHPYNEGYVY
# Sequence of HSF1 (Q00613 whole entry): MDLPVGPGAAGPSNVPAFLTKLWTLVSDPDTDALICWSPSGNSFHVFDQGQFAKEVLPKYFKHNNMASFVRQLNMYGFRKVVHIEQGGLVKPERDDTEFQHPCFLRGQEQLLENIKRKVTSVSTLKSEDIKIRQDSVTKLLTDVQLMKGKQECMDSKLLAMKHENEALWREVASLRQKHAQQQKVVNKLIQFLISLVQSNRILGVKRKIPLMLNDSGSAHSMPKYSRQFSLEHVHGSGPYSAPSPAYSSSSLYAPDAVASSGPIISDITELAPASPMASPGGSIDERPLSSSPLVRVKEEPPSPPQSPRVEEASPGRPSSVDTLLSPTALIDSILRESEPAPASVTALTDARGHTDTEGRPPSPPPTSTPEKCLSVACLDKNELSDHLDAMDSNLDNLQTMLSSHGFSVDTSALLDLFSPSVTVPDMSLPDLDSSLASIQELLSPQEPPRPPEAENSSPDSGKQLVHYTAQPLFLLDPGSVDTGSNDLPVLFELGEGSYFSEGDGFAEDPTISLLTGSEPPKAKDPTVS
# Sequence of ELF4 (Q99607 whole entry): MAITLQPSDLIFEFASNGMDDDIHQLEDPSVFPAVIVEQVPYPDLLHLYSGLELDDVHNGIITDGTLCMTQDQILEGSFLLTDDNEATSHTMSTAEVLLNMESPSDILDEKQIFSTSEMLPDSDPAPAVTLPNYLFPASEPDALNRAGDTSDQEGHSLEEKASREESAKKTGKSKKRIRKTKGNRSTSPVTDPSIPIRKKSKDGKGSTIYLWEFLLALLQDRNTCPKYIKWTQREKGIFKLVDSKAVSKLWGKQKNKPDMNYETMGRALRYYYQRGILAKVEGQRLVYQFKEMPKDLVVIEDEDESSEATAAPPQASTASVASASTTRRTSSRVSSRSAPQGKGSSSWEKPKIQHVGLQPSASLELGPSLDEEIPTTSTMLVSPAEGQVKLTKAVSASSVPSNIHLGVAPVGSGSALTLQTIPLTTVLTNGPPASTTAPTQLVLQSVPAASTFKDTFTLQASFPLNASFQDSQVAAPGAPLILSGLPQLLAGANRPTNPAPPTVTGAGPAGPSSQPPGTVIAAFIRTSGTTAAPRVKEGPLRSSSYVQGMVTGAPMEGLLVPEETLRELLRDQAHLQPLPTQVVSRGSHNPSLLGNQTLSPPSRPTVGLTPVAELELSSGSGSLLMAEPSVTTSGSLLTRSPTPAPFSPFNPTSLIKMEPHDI
# Sequence of ETV5 (P41161 whole entry): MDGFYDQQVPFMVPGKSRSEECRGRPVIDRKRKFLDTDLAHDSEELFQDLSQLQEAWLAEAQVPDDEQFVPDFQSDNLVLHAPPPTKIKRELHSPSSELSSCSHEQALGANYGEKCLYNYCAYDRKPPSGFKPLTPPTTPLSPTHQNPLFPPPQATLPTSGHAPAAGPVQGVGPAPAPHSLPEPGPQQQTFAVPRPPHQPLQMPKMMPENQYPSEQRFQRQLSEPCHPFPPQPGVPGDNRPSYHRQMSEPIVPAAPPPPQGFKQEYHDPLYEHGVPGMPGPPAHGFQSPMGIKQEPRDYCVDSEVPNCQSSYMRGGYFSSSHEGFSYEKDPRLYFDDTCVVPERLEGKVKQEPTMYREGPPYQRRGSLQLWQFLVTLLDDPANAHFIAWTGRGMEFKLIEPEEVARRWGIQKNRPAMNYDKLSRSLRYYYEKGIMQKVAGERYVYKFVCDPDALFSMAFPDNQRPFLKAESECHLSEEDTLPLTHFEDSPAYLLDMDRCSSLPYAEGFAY
sequence,measurement,setting,value
CCACTC,binding signal,[1],"1.27 fold enrichment (6-mer frequency, TF over GST control)"
same,binding signal,[2],"1.23 fold enrichment (6-mer frequency, TF over GST control)"
same,binding signal,[3],"1.05 fold enrichment (6-mer frequency, TF over GST control)"
same,binding signal,[4],"1.27 fold enrichment (6-mer frequency, TF over GST control)"
same,binding signal,[5],"1.29 fold enrichment (6-mer frequency, TF over GST control)"
same,binding signal,[6],"1.49 fold enrichment (6-mer frequency, TF over GST control)"
same,binding signal,[7],"1.18 fold enrichment (6-mer frequency, TF over GST control)"
same,binding signal,[8],"1.14 fold enrichment (6-mer frequency, TF over GST control)"
same,binding signal,[9],"1.17 fold enrichment (6-mer frequency, TF over GST control)"
same,binding signal,[10],"1.13 fold enrichment (6-mer frequency, TF over GST control)"
same,binding signal,[11],"1.28 fold enrichment (6-mer frequency, TF over GST control)"
same,binding signal,[12],"1.21 fold enrichment (6-mer frequency, TF over GST control)"
same,binding signal,[13],"1.26 fold enrichment (6-mer frequency, TF over GST control)"
same,binding signal,[14],"1.21 fold enrichment (6-mer frequency, TF over GST control)"
same,binding signal,[15],"1.19 fold enrichment (6-mer frequency, TF over GST control)"
same,binding signal,[16],"1.14 fold enrichment (6-mer frequency, TF over GST control)"
same,binding signal,[17],"1.13 fold enrichment (6-mer frequency, TF over GST control)"
